Compound activity deposited in PubChem BioAssay by National Center for Advancing Translational Sciences (NCATS).
A488 autofl: compound autofluorescence in A488 spectral region; hit rate 0.1% among 59,000; compound autofluorescence, A488 spectral region, dye equivalency; Compound Type: qHTS ECL - MLSMR; max dye equivalency, M
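Compounds pin-transferred into 100 mM Tris buffer, pH 8.0, incubated 15 min at room temperature, then imaged with 480 nm excitation/540 nm emission filters. Fluorescence converted to Alexa 488 dye-equivalent concentration via an on-plate six-point A488 standard curve.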
A647 autofl: compound fluoresces in the A647 spectral region | Compound fluorescence, A647 channel (570/671 nm), Tris buffer | 59,000 tested, under 10 active | max dye-equivalent concentration, M
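Fluorescence read (570 nm ex, 671 nm em) after 15 min RT incubation of compounds in 100 mM Tris buffer, pH 8.0; values expressed as dye-equivalent concentration against a six-point A647 standard series on each plate.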
Rhodamine fluor: rhodamine region autofluorescence | max dye-equivalent concentration, M | Rhodamine-region fluorescence, 547/598 nm, Tris buffer; hits give high values | hit rate 0.05% among 59,000; in the data active = max dye-equivalent concentration above about 11 nM; inconclusive = between about 1.1 nM and that limit
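Intrinsic compound fluorescence, ex 547 / em 598 nm, CCD imager. Tris 100 mM pH 8.0; 15 min RT. Output = rhodamine dye-equivalent concentration at each compound concentration.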
Fluorescein autfl: compound autofluorescence in fluorescein spectral region; Compound autofluorescence, 480/540 nm, fluorescein-equivalent; hits give high values; max fluorescein-equivalent concentration, M; hit rate 0.91% among 59,000; in the data active = max fluorescein-equivalent concentration above about 10 nM; inconclusive = between about 1.1 nM and that limit
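Tris 100 mM pH 8.0; 15 min RT; CCD read, ex 480/em 540 nm. Output: fluorescein-equivalent concentration per compound concentration, from six-point dye series on each plate.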
Texas Red fluor: compound fluoresces in the Texas Red spectral region | Compound fluorescence, Texas Red channel, 547/618 nm; hits give high values | max dye-equivalent concentration, M | hit rate 0.06% among 59,000; in the data active = max dye-equivalent concentration above about 10 nM; inconclusive = between about 1.1 nM and that limit
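Fluorescence at ex 547/em 618 nm, normalized against an on-plate Texas Red standard series to give dye-equivalent concentration per compound concentration. Buffer 100 mM Tris, pH 8.0; 15 min RT incubation before CCD imaging.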
Resorufin autofl: compound fluoresces in the resorufin spectral region; Compound fluorescence, resorufin region 547/598 nm, buffer; hits give high values; max dye-equivalent concentration, M; hit rate 0.04% among 59,000
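Compounds in 100 mM Tris, pH 8.0, incubated 15 min at room temperature, then fluorescence read at 547 nm excitation/598 nm emission. Signal converted to dye-equivalent concentration via an on-plate six-point resorufin standard curve, per compound concentration.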
Large screens that a line does not name were inactive. Compounds with a hit are over-represented: about 0.95% of the library has one in this group of screens. Unless noted, the rule behind the calls is not given here.

CCN1CCc2c(sc3c2c(NCc2ccco2)nc2nnnn23)C1	Fluorescein autfl 1.3e-08M
O=C(c1ccco1)[C@@H]1[C@@H]2C(=O)N(c3ccc(Br)cc3)C(=O)[C@@H]2C2c3ccccc3C=CN21 (stereo partly drawn)	Fluorescein autfl inconclusive, Texas Red fluor inconclusive
Cn1c(=O)c2[nH]c(CS(=O)(=O)Cc3nc4c([nH]3)c(=O)n(C)c(=O)n4C)nc2n(C)c1=O	A488 autofl inconclusive, Fluorescein autfl 1.2e-07M, Texas Red fluor inconclusive
c1ccc2[nH]c(CN3CCCCCC3)nc2c1	Fluorescein autfl inconclusive
[O-][n+]1c(CN2CCCCC2)nc2cccc3c2c1-c1ccccc1-3	Fluorescein autfl 1.7e-08M
COc1cccc2c1C(=O)c1c(O)c3c(c(O)c1C2=O)C[C@](O)(C(C)=O)C[C@H]3O[C@@H]1C[C@H](N)[C@H](O)[C@H](C)O1	A488 autofl inconclusive, Rhodamine fluor 6e-08M, Fluorescein autfl 2e-07M, Texas Red fluor 5.9e-08M, Resorufin autofl 4.5e-08M
Cc1ccc(C(=O)[C@@H]2[C@@H]3[C@@H](C(=O)[C@@H]4OC[C@H]3O4)[C@@H]3C=Cc4ccccc4N23)cc1	none
O=C1OCCN1/N=C\c1ccc([N+](=O)[O-])o1	Fluorescein autfl 3.11e-08M, Texas Red fluor inconclusive
N#C[C@@H]1[C@@H]2C(=O)N(c3ccc4c(c3)OCCO4)C(=O)[C@@H]2C2c3ccccc3C=CN21 (stereo partly drawn)	Rhodamine fluor inconclusive, Fluorescein autfl 1.3e-08M, Texas Red fluor inconclusive, Resorufin autofl inconclusive
N#CC1=C(N)C(C#N)(C#N)[C@H](c2ccoc2)[C@H]2CN(Cc3ccccc3)CC=C12	A488 autofl inconclusive, Fluorescein autfl 3.51e-08M, Texas Red fluor inconclusive
CC(=O)[C@H]1[C@@H]2C(=O)N(c3cccc(Cl)c3)C(=O)[C@@H]2[C@H]2c3ccccc3C=CN21	Fluorescein autfl 1.8e-08M
CC1=C(C#N)C(c2ccoc2)C(C(=O)OCc2ccccc2)=C(N)S1 (stereo not drawn)	none
C[C@H](O)C(=O)C1=Nc2c(nc(N)[nH]c2=O)NC1	A488 autofl inconclusive, Fluorescein autfl 4e-08M, Texas Red fluor inconclusive
COc1ccc(N(C)S(=O)(=O)c2ccc3c(c2)CCC(=O)N3)cc1	none
O=C(NC12CC3CC(CC(C3)C1)C2)c1cnccn1	Fluorescein autfl 1.1e-08M, Texas Red fluor inconclusive
C[C@@]12C[C@H](O)[C@@H]3[C@H](CCC4=CC(=O)CC[C@]43C)[C@H]1CC[C@@H]2c1csc(-c2ccccc2)n1	none
Cc1ccc(C[C@H](Cc2nc3ccccc3[nH]2)c2nc3ccccc3[nH]2)cc1	none
COc1cc(/C=C/C2=NC(=O)C(C)(C)O2)ccc1O	Fluorescein autfl 2.98e-08M
Cc1ccccc1-n1c(=O)cc(N2CCC3(CC2)OCCO3)[nH]c1=O	none
CC1C2C(c3ccccc3)N(C)C(=O)N(C)C2N(C)C(=O)N1C (stereo not drawn)	Fluorescein autfl 1.5e-08M
COc1ccc(-c2nnc(-c3ccc(N(C)C)cc3)o2)cc1	Texas Red fluor inconclusive
CCCCOC(=O)CSc1nc(N)c(C#N)c(-c2ccc(OCC)cc2)c1C#N	Texas Red fluor inconclusive
O[C@@H]1CC[C@H]2Cc3ccccc3N=C21	none
CN(C)c1ccc(-c2nnc(-c3ccc(S(=O)(=O)C(F)F)cc3)o2)cc1	Fluorescein autfl 2e-08M
